Where “and” joins values, the source holds several entries; their conditions need not be identical. Equal values may be shown once. The whole screen tested about 150,000 compounds, of which about 6,500 (4.3%) were called active. Inconclusive results (about 12%) are left out. Calls come from the whole dose curve; as a rule, active = well fitted inhibition curve with a large enough effect (not every such curve was filed as active); inconclusive = small, poorly fitted or top-dose-only effect, or another doubt; inactive = no such curve, though single readings can be large or run the other way. This excerpt belongs to a sample that is enriched for actives.
molecular target: 15-hydroxyprostaglandin dehydrogenase [NAD(+)] (Homo sapiens) (UniProt P15428); assay: qHTS Assay for Inhibitors of HPGD (15-Hydroxyprostaglandin Dehydrogenase); details: purified HPGD, NADH fluorescence kinetic, PGE2 substrate; activity change, negative = inhibition: stronger effect = lower value
Description: Human 15-Hydroxyprostaglandin dehydrogenase (HPGD) catalyzes the inactivation of prostaglandin E2, and plays a major role in cancer biology by antagonizing the oncogenic potential of cyclooxygenase type 2 (COX2). Assays are available, based on absorbance/fluorescence increase of NADH with the substrate 15-OH prostaglandin E2. References 1. Myung SJ, Rerko RM, Yan M, Platzer P, Guda K, Dotson A, Lawrence E, Dannenberg AJ, Lovgren AK, Luo G, Pretlow TP, Newman RA, Willis J, Dawson D, Markowitz SD. 15-Hydroxyprostaglandin dehydrogenase is an in vivo suppressor of colon tumorigenesis. […] 2. Yan M, Rerko RM, Platzer P, Dawson D, Willis J, Tong M, Lawrence E, Lutterbaugh J, Lu S, Willson JK, Luo G, Hensold J, Tai HH, Wilson K, Markowitz SD. 15-Hydroxyprostaglandin dehydrogenase, a COX-2 oncogene antagonist, is a TGF-beta-induced suppressor of human gastrointestinal cancers. Proc Natl Acad Sci U S A. 2004 Dec 14;101(50):17468-73. 3. Yang L, Amann JM, Kikuchi T, Porta R, Guix M, Gonzalez A, Park KH, Billheimer D, Arteaga CL, Tai HH, Dubois R, Carbone DP, Johnson DH. Inhibition of Epidermal Growth Factor Receptor Signaling Elevates 15-Hydroxyprostaglandin Dehydrogenase in Non-Small-Cell Lung Cancer. Cancer Res. 2007 Jun 15;67(12):5587-5593. Inhibition of HPGD activity was screened by utilizing prostaglandin as an electron donor and NAD+ as an electron acceptor/cofactor. An increase in the fluorescence intensity due to conversion of NAD+ to NADH was used to measure the enzyme activity. NIH Chemical Genomics Center [NCGC] Structural Genomics Consortium [SGC]
Buffer: 50 mM Tris-HCl, 0.01% Tween 20, pH 8. Enzyme Buffer: 50 mM Tris-HCl, 0.5 mM NAD+ and 0.01% Tween 20, pH 8. Reagents/Controls: Buffer in columns 3 and 4 as negative control (no enzyme). Substrate/cofactor solution: 1 mM NAD+ and 30 uM prostaglandin (Sigma, prostaglandin E2, # P5640) final concentrations dispensed throughout the plate. Enzyme: 20 nM HPGD final concentration in columns 1, 2, 5-48. Column 1 and 2 is neutral (100% activity). A titration of control inhibitor GW5074 (G6416 Sigma-Aldrich, St. Louis, MO) top concentration 10 mM in DMSO, then 1:2 dilution for a total of 16 concentrations in duplicate) was pin-transferred into column 2. Assay Steps: Three uL of enzyme were dispensed to 1536-well Greiner black solid bottom plates. Compounds and control inhibitor (23 nL) were transferred via Kalypsys PinTool. The plates were incubated for 15 min at room temperature, and then 1 uL of substrate/cofactor solution was added to start the reaction. The plates were immediately transferred to and read 5 times every 30 seconds on ViewLux High-throughput CCD imager (Perkin-Elmer) using 360 nm excitation and 450 nm emission fluorescence protocol. The fluorescence intensity difference between the last and the first time points was used to compute reaction progress.
% is set by controls: 0 for no effect and ±100 for the full control effect; potency is the fitted concentration of half-maximal effect.

15-hydroxyprostaglandin dehydrogenase [NAD(+)] (Homo sapiens), sequence (P15428 whole entry, looked up): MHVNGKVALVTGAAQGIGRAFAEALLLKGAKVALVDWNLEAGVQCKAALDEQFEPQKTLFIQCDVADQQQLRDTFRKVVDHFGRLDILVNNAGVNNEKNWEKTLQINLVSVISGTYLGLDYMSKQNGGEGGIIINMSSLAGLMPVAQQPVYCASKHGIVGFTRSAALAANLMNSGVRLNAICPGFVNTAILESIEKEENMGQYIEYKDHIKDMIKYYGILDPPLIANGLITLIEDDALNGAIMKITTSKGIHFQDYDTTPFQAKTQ

Activity change, negative = inhibition, inactive:
C[C@H]1Cc2c(-c3ccccc3)nc3c(c2CO1)CN(C(=O)C1CC1)CC3 -5.41%
COc1ccccc1-c1nnc(NC(=O)c2cccc(N3C(=O)CCC3=O)c2)o1 -9.42%
COC(C(=O)Nc1ccc(C(C)=O)cc1)c1ccccc1 (centres undefined) -9.31%
COc1cc2c3c(c1)/C(=C1/SC(=S)NC1=O)C(=O)N3C(C)(C)C=C2C -26.1%
C(=N/Nc1cc(N2CCOCC2)nc(N2CCOCC2)n1)/c1ccccc1 -6.61%
N#C/C(=C(\O)CCl)c1nnc2n1CCCCC2 1.76%
Cc1ccc(CN2CCN(/N=C/c3cccnc3)CC2)c(C)c1 -0.74%
COc1ccc(OCC(=O)Nc2cc(C)c(Cl)cc2OC)c([N+](=O)[O-])c1 -1.27%
CC(=O)N/C(=C/c1ccc(OC(F)F)cc1)C(=O)O -3.55%
COc1cc(OC)cc(-c2nc3nc(C)c(CCC(=O)NCc4ccco4)c(C)n3n2)c1 -10.9%
Cn1c(NC(=O)c2ccc3c(c2)OCO3)cc(=O)n(C)c1=O -14.1%
CCCSc1nc2c(c(=O)[nH]c(=O)n2C)n1CCc1ccccc1 -20.7%
COc1cc(CCC(=O)OCC(=O)Nc2cccc(S(N)(=O)=O)c2)cc(OC)c1OC -6.23%
O=C(O)C[C@@H]1NC(=O)[C@H](Cc2ccccc2)NC1=O -8.82%
Cc1ccc(Oc2ccc(N)cc2)cc1 -24%
O=C(/C=C/c1ccc(F)cc1)Nc1cccc(S(=O)(=O)Nc2cccc(C(F)(F)F)c2)c1 -7.72%
O=C(COC(=O)CCCNC(=O)c1ccc(Cl)cc1)Nc1cc(Cl)ccc1Cl -18.1%
CCC1C=C(c2ccccc2)C=CN=C1N(CC)CC (centres undefined) -4.96%
N=C1C(=O)OCC1c1ccccc1NC(=O)CN1CCCCC1 (centres undefined) -11.6%
COc1ccccc1N1CCN(C(=O)c2cc(-c3ccc(Cl)c(Cl)c3)on2)CC1 -13.7%
O=C(Nc1nnc(SCc2ccc(Cl)cc2Cl)s1)C1COc2ccccc2O1 (centres undefined) -24%
COc1ccc(/C=C2\NC(=O)[C@@H]3Cc4ccccc4CN3C2=O)cc1 -5.55%
CCOc1ccc2nc(NC(=O)c3cc([N+](=O)[O-])ccc3N3CCOCC3)sc2c1 -5.12%
COCCOC(=O)c1c(C)oc2cc(Br)c(OCC(N)=O)cc12 -7.04%
O=C(COC(=O)Cc1ccc(F)cc1)Nc1cc(S(=O)(=O)N2CCOCC2)ccc1N1CCCC1 -3.83%
CC1(c2ccccc2)CC(C)(C)N(C(=O)c2cc([N+](=O)[O-])cc([N+](=O)[O-])c2)c2ccccc21 (centres undefined) -4.13%
O=C(c1ccc2c(c1)OCO2)N1CCN(C(=O)c2ccco2)CC1 -11.7%
CCCc1cc(=O)[nH]c(SCC(=O)N2CCN(S(=O)(=O)c3ccc(C)cc3C)CC2)n1 -0.796%
Cc1ccc(C(=O)N/C(=C/c2cccnc2)C(=O)O)cc1 -13.7%
Cc1cccc(-c2nc3ccccc3c(=O)n2NC(=O)Cc2ccc(Cl)cc2)c1 -9.37%
CC(C)=C(NC(=O)c1ccccc1)C(=O)N/N=C(\C)c1ccccc1O -7.72%
Cc1ccc2[nH]c(C(=O)O)c(NC(=O)c3ccccc3[N+](=O)[O-])c2c1 -8.36%
CCn1ncc(Br)c1C(=O)Nc1cc(C)ccc1F 0.199%
Cc1ccc(C(=O)c2c(NC(=O)c3ccncc3)sc3c2CCCC3)cc1 -22.2%
CC(=O)NC1C(OCc2ccccc2)OC(COC(C)=O)C(OC(C)=O)C1OC(C)=O (centres undefined) -0.385%
O=C(CSCc1ccc(Cl)cc1)N1CCN(Cc2ccc3c(c2)OCO3)CC1 -13.7%
Cc1ccccc1CN1CCN(C(=O)c2cccc(F)c2)CC1 2.95%
COc1ccc(-c2csc(NC(=O)COC(=O)c3ccc(Br)o3)n2)cc1 -1.93%
Cc1cc(C(C)(C)C)cc(C)c1N 2.4%
O=c1nc2s/c(=C\c3ccco3)c(=O)n2nc1Cc1ccccc1 -22.5%
COc1cc(OC)cc(-c2nc3ccccc3c(=O)n2NC(=O)c2cccnc2Cl)c1 -8.81%
N#Cc1ccc(N2Cc3ccccc3/C2=N/C(=O)Nc2ccc(Cl)cc2)cc1 -24.3%
Cc1ccc(NC(=O)CCC(=O)N/N=C/c2ccco2)c(C)c1 -2.23%
Brc1ccc(/C=N/N2CCN(C3c4ccccc4-c4ccccc43)CC2)s1 -4.34%
O=C(COc1ccccc1)N1CCc2ccccc2C1 -7.89%
Fc1cc(F)c2nc(N3CCOCC3)sc2c1 -12.5%
COC(=O)C(C(=O)OC)[C@@H](NC=O)c1ccccc1 -1.83%
CCc1c(C)n([O-])c2c([n+]1=O)CCCCC2 -4.11%
Cc1ccccc1-n1c(C)cc(/C=N/NC(=O)c2ccc(CN3CCOCC3)cc2)c1C -16.5%
O=C(COC(=O)c1cc2c(s1)CCCC2)NCc1ccccc1Cl -9.08%
O=C(NCCCCCCNC(=O)NCc1ccco1)NCc1ccco1 -9.22%
CCOC(=O)c1cccnc1NC(=O)c1ccncc1 -2.52%
O=C(CSc1nnc2scc(-c3ccc(F)cc3)n12)NCc1ccco1 -3.23%
CCOc1ccc(C(=O)NC(C(=O)NCc2ccccn2)C(C)C)cc1 (centres undefined) -8.11%
NC1CCN(O)C1=O (centres undefined) -4.5%
O=C(Nc1cccc([N+](=O)[O-])c1)c1ccc2c(c1)OCO2 -1.46%
COc1ccc(Cl)cc1-n1c(C)cc(C(=O)OCC(=O)N2CC(=O)Nc3ccccc32)c1C -10%
COc1ccc(C(=O)n2nc(-c3ccc(Cl)cc3)nc2N)cc1OC -16.8%
Cc1cccc(C(=O)NC(=S)N2CCN(c3ccc([N+](=O)[O-])cc3)CC2)c1 -19.1%
CC(C)Nc1nnc(SCC(=O)c2c[nH]c3ccccc23)s1 -16.2%
CC(C)CC(=O)NC(=S)Nc1cc(C(=O)O)ccc1Cl -13.5%
CCCSc1nc2c(c(=O)n(C)c(=O)n2C)n1Cc1ccc(C)cc1 -7.96%
O=C(NC(=S)NC1CCSC1=O)c1ccccc1F (centres undefined) -13.4%
CCN(C(=O)CSc1ncn[nH]1)c1cccc2ccccc12 -11.5%
CCNC(=S)N(CCc1c(C)[nH]c2ccc(C)cc12)Cc1ccco1 -13.1%
COc1ccc(C)cc1NC(=O)CSc1ccc(Cl)cc1 -13.4%
COc1ccccc1-c1cc(C(=O)NCCCn2ccnc2)no1 -21.8%
COCCNc1cc(NCCOC)c([N+](=O)[O-])cc1[N+](=O)[O-] -9.02%
Cc1ccc(C(=O)C(=S)N2CCOCC2)cc1 -3.51%
COc1ccc(/C=N/NC(=O)c2ccc(Cl)cc2)cc1COC(C)=O -5.1%
Cc1ccc(C(=O)NC(C)c2ccccc2)cc1Br (centres undefined) -29.6%
Cn1c(=NC(=O)c2cnccn2)sc2ccccc21 -8.2%
CCC1(C(=O)c2ccccc2)C(c2cccc([N+](=O)[O-])c2)C1(C(=O)OC)C(=O)OC (centres undefined) -4.68%
COC(=O)C(C(=O)OC)C1c2ccccc2C=C(C2CC2)N1C(=O)OC (centres undefined) -11% and -4.45%

Potency, active:
CCOC(=O)CSc1nc2c(sc(=S)n2CCc2ccccc2)c(=O)n1Cc1ccco1 20 µM
O=C(COc1cccc(F)c1)Oc1ccc(C(=O)c2ccccc2)cc1 7.94 µM
O=C(CCC(=O)c1cccs1)NCc1ccccc1 31.6 µM
Cn1ncc(Br)c1C(=O)NCc1cccs1 15.8 µM
C=CCNC(=O)CSc1nc2sc(C)c(C)c2c(=O)[nH]1 14.1 µM
CC(C)Nc1ncnc2c1nnn2Cc1ccccc1 28.2 µM
O=S(=O)(Nc1ccc(Oc2ncccn2)c(Cl)c1)c1ccc(F)cc1 35.5 µM
Cc1ccc(C(=O)N/N=C/c2sc(=O)n(Cc3cccc(C(=O)O)c3)c2Cl)cc1 28.2 µM
O=[n+]1c2c(n([O-])c3cc(Br)ccc31)CCC2 11.2 µM
CCn1c(=N)n(CC(=O)c2cccc(OC)c2)c2ccccc21 35.5 µM
COc1ccccc1CNc1ncnc2ccc(-c3c(C)noc3C)cc12 6.31 µM
O=C(CSc1n[nH]c(-c2cccnc2)n1)Nc1ccnc2ccccc12 15.8 µM
CCOc1ccc(-n2c(N)c(C(=O)NCC3CCCO3)sc2=S)cc1 (centres undefined) 8.91 µM
CCOC(=O)C1Sc2[nH]c(=O)sc2C(c2ccc(Cl)cc2)C1C(=O)OCC (centres undefined) 3.98 µM
COCCOC(=O)c1sc(=S)n(CCOC)c1N 28.2 µM
COc1ccc(Cn2nnc3c(=O)[nH]c(C4CCN(C(=O)c5ccccc5Cl)CC4)nc32)cc1 7.94 µM
Cc1ccc(SCCC(=O)NC(C(C)C)C(C)C)cc1 7.94 µM
Cc1nnc(SCC(=O)NC2CCCC2)s1 28.2 µM
O=C(NC1CCCC1)c1ccc(Br)s1 3.55 µM
CC(C)(C)c1ccc(C(=O)CSc2ncn[nH]2)cc1 25.1 µM
